Bioassay records as filed in PubChem BioAssay.
Pf apPOL block – Pf-apPOL DNA polymerase inhibition | Recombinant Pf-apPOL, molecular beacon fluorescence, 1.5 h | inhibition, % at 10 µM | 210,000 tested, 0.25% active | AID 1794808
mHTT-CaM PPI inh – disrupts binding of mutant huntingtin to calmodulin; 190,000 tested, 3.6% active; inhibition, % at 15 µM; AlphaScreen His-mHTT/GST-CaM binding, luminescence;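 note: 0% = both proteins with DMSO and 100% = one protein alone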
Active calls of the source: *; / = no result given. This excerpt belongs to a sample that is enriched for hits. Cut-off read from the data, not from the text of the source: active = inhibition above about 50%; inactive = the rest.

SMILES	Pf apPOL block	mHTT-CaM PPI inh
Cc1cc(N2C(=O)c3ccc(C(=O)O)cc3C2=O)no1	-0.6	-4.0
COc1cc(-c2nc(C(=O)N3CCOCC3)cs2)ccc1OC(C)C	-8.4	-4.1
CC1CCN(c2ncc3c(n2)CCN(Cc2cccc(F)c2F)C3)CC1	-3.3	74.4*
COc1cccc(CN2CCc3c(cc(C(=O)NCc4cccnc4)n3C)C2)c1	-4.7	9.3
Cc1cccc(N2CCN(C(=O)C3CCCC3)C(C)C2=O)c1C (stereo not drawn)	-1.9	-1.6
CN(C)c1ccc(Cc2ccc(N(C)C)cc2)cc1	-10.4	/
COc1cc(/C=C2\SC(=N)NC2=O)ccc1Oc1ccc(C(F)(F)F)cc1[N+](=O)[O-]	-3.6	50.0*
Oc1ccc2cc(Br)ccc2c1Br	/	9.6
CN1CCN(c2ncncc2N2CCC(C(=O)NCc3ccc(F)cc3Cl)CC2)CC1	2.0	7.3
Cc1cccc(S(=O)(=O)N2CCCC(C)(C(=O)NCc3ccc(F)cc3)C2)c1 (stereo not drawn)	1.2	37.0
Cc1cc(C2CCCN2Cc2cc(Cl)ccc2O)no1 (stereo not drawn)	-2.4	14.8
COc1cc(C)c(Br)cc1S(=O)(=O)Nc1cc(Cl)ccc1O	-10.4	45.4
Cc1ccsc1C(=O)N1CCCN(C2CCN(Cc3ccc(F)cc3)C2=O)CC1 (stereo not drawn)	8.3	64.1*
O=C(NCCCN1CCCC1=O)C1CN(C(=O)c2cccs2)CC12CCCCC2 (stereo not drawn)	-0.1	8.2
Cc1ccsc1C1C(C#N)=C(N)SC(N)=C1C#N	7.0	17.5
COc1cccc2c1OC1(C=C2)N(C)c2ccc([N+](=O)[O-])cc2C1(C)C (stereo not drawn)	4.7	8.0
CC(C)N1CCC(CC(=O)N2CCCC3(C2)Nc2ccccc2NC3=NC(C)(C)C)CC1 (stereo not drawn)	-5.0	46.1
COc1ccc(NC(=O)c2ccc(-c3ccc([N+](=O)[O-])cc3OC)o2)cc1Cl	-6.6	41.7
Cc1cccc(N2CCN(C(=O)c3noc4c3CCCC4)CC2)c1C	-2.6	-24.1
Clc1cc2nc(-c3ccco3)c(-c3ccco3)nc2cc1Cl	-5.0	100.0*
Cc1nc(-c2ccncc2)nc2c1CCC(=O)N2Cc1ccco1	-7.5	22.3
COc1cccc(/C=c2\sc3nc(-c4ccccc4)nn3c2=O)c1OC	1.1	-1.0
CC1=NN(c2ccc(C)c(C)c2)C(=O)/C1=C/c1ccc(N(C)C)c([N+](=O)[O-])c1	-4.5	1.0
CC(=O)N1CCc2cc(N3CC(C(=O)N4CCN(c5ccccn5)CC4)CC3=O)ccc21 (stereo not drawn)	1.9	9.2
Nc1c(-c2ccccc2Cl)c2cc(Br)ccc2[nH]c1=O	-7.5	79.0*
SMILES	Pf apPOL block	mHTT-CaM PPI inh
COc1ccc(OC)c(S(=O)(=O)NCCC2CCN(C(=O)c3ccccc3)CC2)c1	0.7	63.5*
CC(C)S(=O)(=O)C(C#N)=CNc1ccc(Cl)cc1	-0.1	/
COc1cccc(NC(=O)N2CCCC3(C2)Nc2ccccc2NC3=NC(C)(C)C)c1 (stereo not drawn)	1.8	11.8
Cc1cc(C)cc(NC(=O)c2ccc(OC(C)C)cc2)c1	-4.0	-32.4
Oc1ccc(C2CC3CCC2C3)cc1O (stereo not drawn)	-2.3	53.5*
CC(=O)N1CCc2sc(C(=O)NCc3cccc(F)c3)cc2C1	-1.1	-4.9
Cc1ccc(/C=C/C23NC(=O)CCN2c2ccccc2C3(C)C)cc1 (stereo not drawn)	-3.9	55.0*
CN1CCN(c2nc(NCc3ccccc3)c3ccccc3n2)CC1	4.7	6.2
C=CCOc1c(Br)cc(/C=C2\C(=O)ON=C2C)cc1OC	-1.9	21.0
CCS(=O)(=O)c1ncc(Cl)c(C(=O)Nc2ccc(Oc3ccccc3)cc2)n1	-3.3	98.2*
Cc1ccccc1NC(=O)CN1CCC(c2nc(-c3ccncc3)no2)CC1	-1.1	-7.2
CC(C)(C)c1ccc(C2=N/C(=C\c3ccccc3F)C(=O)O2)cc1	-2.6	4.0
Cc1ccc(N=c2oc3c(C)ncc(CO)c3cc2C(N)=O)c(F)c1	-3.2	8.0
Cc1ccccc1Oc1nccnc1N1CCCC(C(=O)NCCCN2CCCC2)C1 (stereo not drawn)	-9.2	14.3
CN(C)c1ccc(C2C(C#N)=C(N)N(c3ccc(Cl)cc3)C3=C2C(=O)CCC3)cc1 (stereo not drawn)	-3.8	99.0*
COc1ccc(C(N=CN(C)C)c2nccc3cc(OC)c(OC)cc23)cc1OC (stereo not drawn)	/	4.7
COC(=O)c1cnc2nc(C)ccc2c1Nc1ccc(C)c(Cl)c1	-0.4	77.7*
N=C1S/C(=C\c2ccc(-c3ccccc3F)o2)C(=O)N1c1nccs1	0.8	27.0
Cc1ccc(S(=O)(=O)N2CCC(c3noc(-c4ccccc4C)n3)CC2)cc1Cl	-4.5	-3.9
COc1cc(OC)c(OC)cc1/C=C1\N=C(c2ccc(F)cc2)OC1=O	-3.0	8.0
COc1cccc(C(=O)N2CCN=C2SCc2cccc(F)c2)c1OC	59.1*	-20.3
Cc1ccc(C)c(S(=O)(=O)NCCC2CCN(C(=O)c3ccc(F)cc3)CC2)c1	1.5	61.1*
CCC(=O)N1CCCC(c2ccnc(Nc3ccc(C)cc3)n2)C1 (stereo not drawn)	-12.2	56.4*
OCCN1CCN(C2C3CC4CC(C3)CC2C4)CC1 (stereo not drawn)	61.5*	1.2
O=C(Nc1c(Cl)cc(Cl)c2cccnc12)c1ccco1	-3.6	4.0
SMILES	Pf apPOL block	mHTT-CaM PPI inh
Cc1ccccc1-n1cc2c(c1-c1ccccc1)c(=O)n(C)c(=O)n2C	2.3	6.0
COc1ccc(N2CCN(C(=O)c3ccnc(-c4cccs4)c3)CC2)cc1	-1.7	50.0*
CS(=O)(=O)N1CCc2ccc(NC(=O)Nc3ccc(Br)cc3)cc21	-0.6	-8.5
c1ccc(-c2csc(NCc3ccco3)n2)cc1	-8.6	24.2
O=C(NCc1ccccc1)c1ccc(NC(=O)N2CC3CCCN3c3ccccc32)cc1 (stereo not drawn)	1.9	18.9
COc1ccc(Cl)cc1NC(=O)c1c(NCc2ccncc2)sc2c1CCCC2	-20.1	79.0*
COCCCNC(=O)C1CCN(Cc2cc3ccccc3n2Cc2cccc(F)c2)CC1	4.1	51.0*
CCn1cc(-c2nc(C)c(C(=O)N3CCOCC3)s2)c2cccnc21	0.4	9.4
CC1(C)CC(=O)C2=C(C1)N=C1c3ccccc3C(=O)C1C2c1cccc(F)c1 (stereo not drawn)	-8.9	10.0
CC(=O)N1CCC(Cc2nc3cccnc3n2C)C1 (stereo not drawn)	-1.6	-11.3
CCc1c(C)c(C#N)c2nc3ccccc3n2c1NCCC(C)C	-2.2	-14.0
